Measured values reported in PubChem BioAssay AID1626 (SRMLSC, 2009).
Hit rate of the full screen: of about 220,000 compounds, about 2,000 (0.91%) were called active. About 2% were inconclusive and are not listed. The list is a sample of the results. Measured potencies and affinities stand elsewhere. A number with no mark means an inactive call. No stated cut-off is given here; in the data, inconclusive means inhibition above about 80% without an active follow-up result; inactive means below that; test concentration not stated here.

Test: M. tuberculosis H37Rv growth inhibitors, H37Rv strain (AID 1626);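 further: bacteria incubated seven days before Alamar blue readout; 0% = bacteria only wells and 100% = bacteria with antibiotic wells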
Details: stronger effect = higher value, concentration not given here

Structure (SMILES)	inhibition [%]
CCN(CC)CCOC(=O)c1ccc(NC(=O)c2cn(-c3ccccc3)nc2-c2cccs2)cc1	31.3
Cc1c(CN2CCCCC2C)c(=O)n(-c2ccccc2)n1C (centres undefined)	-1.26
CCCC(=O)Nc1nc2ccc(NC(=O)c3ccc(Br)o3)cc2s1	-1.78
Cc1cc(N2CCN(C)CC2)nc2ccc(NC(=O)c3cccnc3Cl)cc12	-11.1
Cc1nc2ccc(NC(=O)c3ccco3)cc2s1	5.89
CNC(=O)Nc1ccc2nc(C)sc2c1	-3.76
Cc1nc2ccc(NC(=O)N(C)c3ccccc3)cc2s1	76.8
CCN1CCN(c2cc(C)c3cc(NC(=O)c4ccc(Br)o4)ccc3n2)CC1	-5.55
Cc1cc(N2CCN(C)CC2)nc2ccc(NC(=O)c3ccc(Br)o3)cc12	5.2
CCN1CCN(c2cc(C)c3cc(NC(=O)c4cccnc4Cl)ccc3n2)CC1	-2.95
COC(=O)/C=C1\C(=O)N(c2nc3ccccc3s2)C(=S)N1c1ccc(F)cc1	3.22
O=C(N/C(=C\c1ccccc1)C(=O)N1CCN(CCO)CC1)c1ccccc1	-6.53
Cn1cc(C(=O)NP(=O)(N2CCOCC2)N2CCOCC2)c2ccccc21	4.83
CCc1nc(SCc2ccc(C(=O)OC)o2)n[nH]1	1.73
COc1cc(C(=O)Nc2ccc(-n3cnnn3)c(C)c2)cc(OC)c1OC	-2.46
Cc1ccc2[nH]c(=O)c(CN(Cc3ccco3)S(=O)(=O)c3c(C)ccc4nsnc34)cc2c1	1.42
COc1ccc(NC(=O)C/C(C)=N/NC(=O)C(=O)NC(C)C)c(OC)c1	-3.77
CCCCOC(=O)c1ccc(NC(=O)c2cnccn2)cc1	79.1
CCOc1ccc(NC(=O)c2cnccn2)cc1	7.63
O=C(O)Cc1ccc(NC(=O)c2cnccn2)cc1	2
CCOC(=O)c1ccc(NC(=O)c2cnccn2)cc1	38.2
COCCNc1ccc(-c2nn(C)c(=O)c3ccccc23)cc1[N+](=O)[O-]	-0.74
CN1CCN(C(=O)c2ccc(N3CCCC3=O)cc2)CC1	-13.8
COc1c(C)cccc1C(=O)Nc1ccc(N2CCOCC2)c(Cl)c1	6.42
C/C(=N/NC(=O)CNC(=O)CCc1ccccc1)c1ccc(Cl)cc1	-2.99

Structure (SMILES)	inhibition [%]
O=C(Oc1ccccc1)c1c(Cl)cccc1P(=O)(O)O	-3.52
CCCc1nnc(-c2cc(OC)c(OC)c(OC)c2)o1	0.88
Nc1nnc(SCCCC(=O)c2ccc(F)cc2)s1	7.95
Nc1nnc(SCCCC(=O)c2ccc(Br)cc2)s1	0.26
CCc1nc2ccccc2c(C(=O)Oc2cccc3cccnc23)c1C	22.1
Cc1c(C(=O)Nc2cccc3cccnc23)oc2ccccc12	-1.97
O=[N+]([O-])c1ccccc1OCCOCCOc1cccc2cccnc12	-5.36
NC(=O)c1ccc(Oc2cccc3cccnc23)c([N+](=O)[O-])c1	49.5
Cc1c(C(=O)O/N=C(\N)c2ccccn2)cccc1[N+](=O)[O-]	-0.03
COc1ccc(CSc2cccc3cccnc23)cc1[N+](=O)[O-]	-0.94
COc1ccccc1NC(=O)N1CCN(c2ccc(F)cc2)CC1	4.69
COCCCNC(=S)N1CCC(NC(=O)c2ccco2)CC1	0.03
CCCCOC(=O)N/N=C/C=C/c1ccccc1	5.74
COc1ccc2[nH]cc(CCNC(=S)NC3CCCC3)c2c1	4.31
NNC(=O)c1ccc(Cn2cc(Br)cn2)o1	-4.47
CCn1cnc2cc(NCc3cccs3)ccc21	3.06
CN(C)C(CNC(=S)Nc1cccc(Cl)c1)c1ccccc1 (centres undefined)	3.58
Nc1cc2c(cc1C(=O)c1cccc(Br)c1)OCCO2	4.56
Cc1ccc(NS(=O)(=O)c2cc(C(=O)Nc3cccc(N(C)S(C)(=O)=O)c3)ccc2C)c(C)c1	8.69
COc1ccc(NC(=O)c2cccc(S(=O)(=O)Nc3ccc(Br)cc3)c2)cn1	7.12
O=C(Nc1cccc(S(=O)(=O)Nc2ccc(Cl)cc2)c1)c1ccc[n+]([O-])c1	8.19
Cc1ccc(NS(=O)(=O)c2cc(NC(=O)c3cc4c(s3)CCCC4)ccc2C)c(C)c1	6.18
CS(=O)(=O)N1CCCC(C(=O)NCCN2CCC(Cc3ccccc3)CC2)C1 (centres undefined)	3.9
CCN(CC)C(=O)C(=O)c1ccn(-c2c(C)csc2C(=O)OC)c1	10.3
